# High-throughput results (PubChem)
# Most compounds without a hit are left out; they make up all but 2.9% or so of the library.
# EPAC2 antag: validation of human EPAC2 antagonists; 16,000 tested, 1.7% active; Potency, µM (titrated, usually from 112 µM), for inactives: top-dose activity, negative = inhibition, most hits filed as inhibitors; AID 1645886; EPAC2 Rap1B BODIPY-GDP exchange, fluorescence;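 further: 100% = activation by cAMP agonist control; nearly all actives have a fitted effect of over 40% in size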
# Target sequence (Q8WZA2 whole entry, looked up): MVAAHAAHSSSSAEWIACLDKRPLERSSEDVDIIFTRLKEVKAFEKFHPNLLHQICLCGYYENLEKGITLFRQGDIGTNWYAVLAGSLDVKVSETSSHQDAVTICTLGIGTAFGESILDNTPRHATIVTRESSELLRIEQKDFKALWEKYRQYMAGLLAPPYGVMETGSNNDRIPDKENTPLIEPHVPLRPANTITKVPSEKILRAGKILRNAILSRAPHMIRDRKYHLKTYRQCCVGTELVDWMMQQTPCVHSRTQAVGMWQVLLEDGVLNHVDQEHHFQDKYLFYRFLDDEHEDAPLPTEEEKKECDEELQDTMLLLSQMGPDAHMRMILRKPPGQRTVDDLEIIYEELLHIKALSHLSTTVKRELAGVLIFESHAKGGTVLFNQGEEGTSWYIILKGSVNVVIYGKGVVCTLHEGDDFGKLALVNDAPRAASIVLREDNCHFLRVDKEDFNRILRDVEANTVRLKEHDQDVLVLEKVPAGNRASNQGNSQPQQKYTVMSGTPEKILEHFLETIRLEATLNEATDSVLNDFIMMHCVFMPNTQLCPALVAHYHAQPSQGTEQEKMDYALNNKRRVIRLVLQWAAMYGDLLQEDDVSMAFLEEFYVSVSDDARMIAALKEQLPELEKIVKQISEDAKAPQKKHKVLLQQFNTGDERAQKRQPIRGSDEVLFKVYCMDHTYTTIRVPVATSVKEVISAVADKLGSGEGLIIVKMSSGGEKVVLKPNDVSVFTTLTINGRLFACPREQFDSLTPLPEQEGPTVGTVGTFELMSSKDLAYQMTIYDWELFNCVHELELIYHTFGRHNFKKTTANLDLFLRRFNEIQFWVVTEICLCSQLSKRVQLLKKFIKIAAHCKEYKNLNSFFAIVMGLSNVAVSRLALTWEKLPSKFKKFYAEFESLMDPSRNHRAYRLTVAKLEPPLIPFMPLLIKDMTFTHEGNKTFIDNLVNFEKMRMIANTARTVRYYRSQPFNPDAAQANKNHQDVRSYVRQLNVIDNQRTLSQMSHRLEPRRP
#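 Normalized against a 6.5 mM cAMP agonist control, compounds were tested on 100 nM EPAC2 exchanging Rap1B-bound BODIPY-GDP (250 nM) for 50 uM GDP. Fluorescence drop (ex 480, em 540 nm) was tracked at room temperature over 30 min at 5-min intervals.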
# EPAC1 ag val: human EPAC1 agonism, validation | O95398 | EPAC1 Rap1b BODIPY-GDP exchange, fluorescence | Potency, µM, inactives show max response, positive = active, usual class: activators | 16,000 tested, 1% active | AID 1645883; further: nearly all actives have a fitted effect of over 70% in size
# * = called active by the depositor; i = inactive; ? = inconclusive; ! = not confirmed by another sample; [ ] = dose if it differs, or a comment. The call rests on the fitted dose curve; in most records, active means well fitted curve in the direction sought with a large enough effect; inconclusive means small, poorly fitted or top-dose-only effect, or another doubt; inactive means no such curve, though single readings can be large; an effect the other way counts as inactive or inconclusive. Unless noted, on the % scale 0 is the no-effect control and ±100 the full control effect; potency means the concentration at half of the fitted maximal effect.
SMILES,EPAC2 antag,EPAC1 ag val
C=CC1=C(C)C2=CC3=NC(=C(CC(=O)[O-])C4=NC(=C(C)C4=C([O-])[O-])C=c4[n-]c(c(C)c4CC)=CC1=N2)C(CCC(=O)[O-])C3C.[Cu+2].[Na+].[Na+].[Na+] (stereo unspecified),2%,-65%
C=C[C@](C)(O)CCC1C(=C)CC(OC(C)=O)C2C(C)(C)CCCC12C (stereo partly specified),10µM*,-116%
Nc1c(S(=O)(=O)O)cc(Nc2ccc(Nc3nc(Cl)nc(Nc4ccc(S(=O)(=O)O)cc4)n3)c(S(=O)(=O)O)c2)c2c1C(=O)c1ccccc1C2=O,79µM*,?
O=C(NCCN1CCOCC1)c1cnn(-c2nccc(-c3cc4ccccc4o3)n2)c1C1CC1,12%,10%
CN(C)c1ccc(/C=C/c2cc(N(C)C)nc3ccccc23)cc1,?,-15%
COc1ccccc1-c1nc(N(C)Cc2ccco2)c2ccccc2n1,?,-1%
CNC(C)[C@@H]1CC[C@@H](N)[C@@H](O[C@H]2[C@H](O)[C@@H](O[C@H]3OC[C@](C)(O)[C@H](NC)[C@H]3O)[C@H](N)C[C@@H]2N)O1 (stereo partly specified),0%[56.6 µM],-4%
COc1ccccc1-c1oc2ccccc2c(=O)c1OC,?,5%
COC(=O)c1ccc(C(=O)NCC2Cc3cc(F)cc(-c4cncnc4)c3O2)cc1 (stereo unspecified),2.5µM*,14%
COc1ccc(S[C@@H](CCN2CC[C@H](C)CCC2=O)c2ccccc2)cc1,?,-31%
O=S1(=O)CCO[C@H]2Cc3ccccc3[C@H]2N1Cc1cccc(C(F)(F)F)c1,28µM*,-84%
CCC(C)(C)C(=O)O[C@@H]1C[C@@H](C)C=C2C=C[C@H](C)[C@H](CC[C@@H]3C[C@@H](O)CC(=O)O3)[C@H]21,50µM*,-43%
CCOC(=O)C(CCc1ccccc1)NC(C)C(=O)N1C(C(=O)O)CC2CCCC21 (stereo unspecified),-10%,13%
Cc1cc(C)c2nccc(/C=C/c3ccc(N(C)C)cc3)c2c1,45%,100µM*
OCCN1CCN(CCCN2c3ccccc3Sc3ccc(C(F)(F)F)cc32)CC1,50µM*!,17%
OCCN(CCO)c1nc(N2CCCCC2)c2nc(N(CCO)CCO)nc(N3CCCCC3)c2n1,?,35µM*!
CN(C)Cc1ccccc1-c1ccc2ncnc(N(C)Cc3ccco3)c2c1,-26%,14%
CC(=O)Nc1ccc(SC[C@H](C)CN2CC[C@H](C(C)(C)C)CCC2=O)cc1,56µM*,-1%
COC(=O)c1ccccc1NS(C)(=O)=O,?,-34%
CCCCCCOc1ccccc1C(N)=O,?,-10%
O=C(CCn1cncn1)NCC1Cc2cc(-c3ccsc3)cc(Cl)c2O1 (stereo unspecified),-24%,?
C[C@@H]1CCN(C(=O)[C@H](CCCN=C(N)N)NS(=O)(=O)c2cccc3c2NC[C@H](C)C3)[C@@H](C(=O)O)C1,-20%,-11%
NC(=O)CC[C@@H]1NC(=O)[C@H](Cc2ccccc2)NC(=O)[C@H](Cc2ccc(O)cc2)NC(=O)CCSSC[C@@H](C(=O)N2CCC[C@H]2C(=O)N[C@@H](CCCN=C(N)N)C(=O)NCC(N)=O)NC(=O)[C@H](CC(N)=O)NC1=O,-22%,4%
CN(C)CC/C=C1/c2ccccc2CSc2ccccc21,-10%[56.6 µM],-20%
CCC1CN(CCNC(=O)c2cn3cc(C)ccc3n2)Cc2cc(OC)ccc2O1 (stereo unspecified),-15%,3%
SMILES,EPAC2 antag,EPAC1 ag val
CC1=C(/C=C/C(C)=C/C=C/C(C)=C/C=C/C=C(C)/C=C/C=C(C)/C=C/C2=C(C)C[C@@H](O)CC2(C)C)C(C)(C)C[C@H](O)C1,28%,-24%
CCOC(=O)N1CCN(Cc2ccc3c(c2)CN(C(=O)c2cc(-c4ccccc4)no2)CCO3)CC1,-18%,6%
Cc1ccc(C(=O)Nc2cnn(-c3ccc(C(=O)N(C)Cc4n[nH]c5c4CCCC5)cc3)c2)c(C)c1,-12%,21%
COc1ccccc1CC(=O)NCC1Cc2cc(F)cc(-c3cncnc3)c2O1 (stereo unspecified),-20%,3%
COCCn1c(=O)cnc2cnc(Oc3cccc(Cl)c3)nc21,-10%,-14%
Cn1cc(-c2nc3cnc(N4CCOCC4)nc3n(CCC#N)c2=O)c2ccccc21,12%,112µM*
CCCCC(O)c1ccccc1 (stereo unspecified),4%,-8%
COc1ccc(SC[C@H](C)CN2CC[C@H](O)CCC2=O)cc1,-5%,20%
CN1CCN(CCCN2c3ccccc3Sc3ccc(C(F)(F)F)cc32)CC1,56µM*!,-2%
CCCCCCCCCCC/C=C\C(C)(C)/C=C\CCCC(=O)O,35µM*!,-58%
COc1ncc2nc(-c3cccs3)c(=O)n(CCC#N)c2n1,-20%,-31%
COc1ccccc1CNc1ccnc(-c2cccc(C#N)c2)n1,?,5%
CC(C)C[C@H](NC(=O)[C@@H](COC(C)(C)C)NC(=O)[C@H](Cc1ccc(O)cc1)NC(=O)[C@H](CO)NC(=O)[C@H](Cc1c[nH]c2ccccc12)NC(=O)[C@H](Cc1cnc[nH]1)NC(=O)[C@@H]1CCC(=O)N1)C(=O)N[C@@H](CCCN=C(N)N)C(=O)N1CCC[C@H]1C(=O)NNC(N)=O,0%,-11%
COc1ccc(/C=C/C(=O)c2ccc(OC)cc2OC)cc1,16µM*,14%
Nc1ccc(O)cc1,?,8%
COc1ccccc1N1CCN(c2nc(CNC(=O)c3ccccc3F)nc3ccccc23)CC1,?,7%
COc1cccc(-c2cncnc2NCc2ccc(OC)cc2OC)c1,45µM*,8%
CCCCCCCC/C=C\CCCCCCCC(=O)N[C@@H](CO)Cc1ccc(O)cc1,20µM*,-58%
COc1ccc(C(=O)CC(=O)c2ccc(C(C)(C)C)cc2)cc1,3%,-40%
CN(C)c1ccc(/C=C/c2c3c(nc4ccccc24)CCCC3)cc1,84%,100µM*
COc1ccc2c(c1)CCc1cnc(-n3ncc(C(=O)NCCCc4ccncc4)c3C)nc1-2,-15%,-8%
O.O.O.O.O.O.O.O=S(=O)([O-])[O-].[Co+2],50µM*,-32%
CC(C)=CCc1c(O)cc2occ(-c3ccc4c(c3)OCO4)c(=O)c2c1O,-25%,?
c1ccc(-c2ccc(C(c3ccccc3)n3ccnc3)cc2)cc1 (stereo unspecified),50µM*,?
CC[C@@H]1/C=C(\C)C[C@H](C)C[C@H](OC)[C@H]2O[C@@](O)(C(=O)C(=O)N3CCCC[C@H]3C(=O)O[C@H](/C(C)=C/[C@@H]3CC[C@@H](Cl)[C@H](OC)C3)[C@H](C)[C@@H](O)CC1=O)[C@H](C)C[C@@H]2OC,11%,9%
SMILES,EPAC2 antag,EPAC1 ag val
C=Cc1c(C)c2cc3nc(cc4[nH]c(cc5nc(cc1[nH]2)C(C)=C5CCC(=O)OC)c(CCC(=O)O)c4C)[C@@]1(C)C3=CC=C(C(=O)OC)[C@H]1C(=O)OC,-4%,-3%
O=c1c(-c2ccccc2)nc2cnc(N3CCNCC3)nc2n1Cc1ccc(F)cc1,-14%,-10%
CO[C@H]1C=CO[C@@]2(C)Oc3c(C)c(O)c4c(O)c(cc(O)c4c3C2=O)NC(=O)/C(C)=C\C=C/[C@H](C)[C@H](O)[C@@H](C)[C@@H](O)[C@@H](C)[C@H](OC(C)=O)[C@@H]1C,-16%,-12%
COc1cc(-c2coc3cc(OCc4ccccc4)c(OC)c(O)c3c2=O)cc(O)c1OC,-18%,112µM*
CC(c1ccc(N(C)C)cc1)c1ccnc2ccccc12 (stereo unspecified),-13%,112µM*
O=S(=O)(O)Oc1ccc(C(c2ccc(OS(=O)(=O)O)cc2)c2ccccn2)cc1,-11%,22%
COC(=O)C1=C(C)NC(C)=C([N+](=O)[O-])[C@@H]1c1ccccc1C(F)(F)F,40µM*,-14%
CCn1ccnc1CC1COc2ccccc2O1 (stereo unspecified),35µM*!,-4%
CN(C)c1ccc(/C=C/c2ccnc3ccccc23)cc1Cl,?,13%
Nc1c2ccccc2nc2ccccc12 (tested in a mixture with another compound),79µM*,1%
COCC(=O)N1CCC2(CCCN(C(=O)Nc3cccc(C#N)c3)C2)CC1,-21%,-33%
